The supplement of paper PMC6555819

Assays:
Assay in all cases: PBM binding z-score (relative to random genomic background probes); higher = stronger binding; sequences stand for … in GC…GCGATTGACAGCGTAGAATGAAGG
[1] = test system: PPARg:RXRa DBDmut IVT, anti-RXR (DBD mutation: RXRa K156A/R161A, NR concentration 270 nM, RXRa partner concentration 90 nM)
Outline: (§1)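 The probes on custom Agilent 4×180K protein-binding microarrays were double-stranded, with 34-nt variable regions bearing direct-repeat seeds, single-nucleotide variants, half-site ablations and random human genomic background sequences. Incubation lasted 1 h with ligand-free nuclear receptor dimers in PBS pH 7.4, 2% milk, 0.02% Triton X-100, 1 mM DTT, 0.2 mg/mL BSA and 0.4 mg/ml salmon testes DNA. Antibodies against each partner (one per run) detected bound dimers, and fluorescence scans were regression-normalized. Binding z-scores take the random background probes as reference.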

[2] = test system: PPARg:RXRa IVT, anti-PPARg (NR concentration 270 nM, RXRa partner concentration 90 nM)
Outline: as §1

[3] = test system: PPARg DBDmut:RXRa IVT, anti-PPARg (DBD mutation: PPARg1 K132A/R137A, NR concentration 270 nM, RXRa partner concentration 90 nM)
Outline: as §1

[4] = test system: PPARg DBDmut IVT, anti-PPARg (DBD mutation: PPARg1 K132A/R137A, NR concentration 270 nM)
Outline: as §1

[5] = test system: PPARg homodimer (NR concentration 180 nM)
Outline: as §1

[6] = test system: PXR:RXRa (NR concentration 270 nM, RXRa partner concentration 90 nM)
Outline: as §1

[7] = test system: PXR homodimer (NR concentration 270 nM)
Outline: as §1

[8] = test system: RARa:RXR (NR concentration 270 nM, RXRa partner concentration 90 nM)
Outline: as §1

[9] = test system: RARa homodimer (NR concentration 270 nM)
Outline: as §1

[10] = test system: RARb:RXRa (NR concentration 270 nM, RXRa partner concentration 90 nM)
Outline: as §1

[11] = test system: RARb homodimer (NR concentration 270 nM)
Outline: as §1

[12] = test system: RARg:RXRa (NR concentration 270 nM, RXRa partner concentration 90 nM)
Outline: as §1

[13] = test system: RARg homodimer (NR concentration 270 nM)
Outline: as §1

[14] = test system: RXRa DBDmut IVT, anti-RXR (DBD mutation: RXRa K156A/R161A, NR concentration 90 nM)
Outline: as §1

[15] = test system: RXRa homodimer (NR concentration 180 nM)
Outline: as §1

[16] = test system: THRa:RXRa (NR concentration 90 nM, RXRa partner concentration 90 nM)
Outline: as §1

[17] = test system: THRa homodimer (NR concentration 90 nM)
Outline: as §1

[18] = test system: VDR homodimer (NR concentration 270 nM)
Outline: as §1

Row | Sequence | PBM binding z-score [1] | PBM binding z-score [2] | PBM binding z-score [3] | PBM binding z-score [4] | PBM binding z-score [5] | PBM binding z-score [6] | PBM binding z-score [7] | PBM binding z-score [8] | PBM binding z-score [9] | PBM binding z-score [10] | PBM binding z-score [11] | PBM binding z-score [12] | PBM binding z-score [13] | PBM binding z-score [14] | PBM binding z-score [15] | PBM binding z-score [16] | PBM binding z-score [17] | PBM binding z-score [18]
1 | TCTATTAGTTGAAGGGCAACCGCCGAGTCCGTTT | 2.32 | 0.783 | 0.465 | 1.32 | 1.11 | 0.779 | 0.698 | 0.905 | 1.14 | 1.74 | 1.41 | 0.448 | 0.651 | 1.57 | 0.559 | 0.213 | 0.417 | 1.86
2 | CCTACTGGGTCAAGGTCATTGATCAGTCAAAGCA | 6.45 | 7.7 | 0.76 | 0.202 | 2.56 | 5.07 | 2.3 | 4.8 | 0.915 | 4.73 | 4.88 | 5.77 | 5.74 | 2.59 | 5.72 | 4.24 | 3.31 | 4.04
3 | TCATATAGGTAATACAGGTGCAAGTCGGCATCTA | 3.87 | 2.67 | 1.02 | 0.643 | 0.337 | 1.07 | 0.613 | 0.828 | 1.43 | 0.563 | 0.266 | 0.587 | 0.617 | 1.65 | 0.938 | 1.16 | -0.0511 | 1.03
4 | GCTAGCAGGACATTTGGGTCACTCAATGACGGGC | 1.29 | 2.12 | -1.17 | -1.5 | -0.156 | 0.607 | 0.862 | 0.611 | -0.875 | 1.16 | 1.56 | 0.785 | 0.992 | 0.736 | 0.598 | 1.81 | 0.828 | 0.846
5 | TCTCGGAGGACACGTAGGTCAGAGCTTTCCAGAG | 1.13 | 0.761 | -0.418 | -1.11 | 0.0512 | 0.765 | -0.00599 | 0.992 | -0.463 | 2.54 | 2.65 | 2.17 | 2.67 | 0.656 | 1.04 | 2.44 | 0.686 | 0.567
6 | CAAACTAGGTCAAACGTCAAAGTCGAGCCAACCA | 8.33 | 8.65 | 4.47 | 4.15 | 2.05 | 2.38 | 0.241 | 3.65 | 0.354 | 4.21 | 2.99 | 4.6 | 4.53 | 2.28 | 4.16 | 3.13 | 0.831 | 1.04
7 | ACAATGAGGTTACCAAAGATCAGGGAAACGCTTG | 2.64 | 2.42 | 0.961 | 1.48 | 0.966 | 1.52 | 0.0541 | 2.2 | 0.0916 | 2.32 | 1.14 | 2.27 | 2.07 | 1.4 | 2.9 | 2.77 | 1.14 | 0.706
8 | GCTAGTTGGTCAGTACAAGGTCACACACCGGTCG | 0.892 | 2.35 | -0.0423 | 0.196 | 2.2 | 3.74 | 1.58 | 3.91 | 0.633 | 3.36 | 4.39 | 4.09 | 3.66 | 0.602 | 3.47 | 4.02 | 4 | 2.53
9 | CCAGACCGGTGAAAGGTAACTCAGTCTGGTACGC | -0.315 | 1.07 | -1.56 | -0.816 | 0.901 | 0.218 | -0.239 | 0.267 | -0.377 | 0.477 | 0.414 | 0.36 | -0.096 | -0.727 | 0.696 | 0.429 | -0.178 | -0.186
10 | CCTAGTTCGTCAGGAGGTCACACACCGGATATGA | 1.04 | 2.38 | 0.424 | 0.947 | 5.39 | 5.2 | 2.66 | 5.34 | 2.32 | 3.76 | 4.54 | 6.37 | 4.42 | 3.1 | 4.83 | 3.92 | 2.68 | 4.2
11 | CCGACTGGGGCATACGGTTACCATAAGCCAGCCC | 2.5 | 2.15 | -0.604 | -1.2 | 0.276 | -0.401 | -0.646 | -0.126 | -0.0238 | 0.496 | 0.117 | 0.0936 | 0.374 | -0.766 | 0.369 | -0.473 | -0.389 | -0.653
12 | TCTCGGAGGACACGAAGGTCATAGCTTTCCAGAG | 1.58 | 1.77 | -0.131 | -1.04 | 1.95 | 3.8 | 3.5 | 3.59 | 0.346 | 3.62 | 3.93 | 4.04 | 4.13 | 1.41 | 3.28 | 3.55 | 1.66 | 3.09
13 | GATACAGGGTCAGCTAGAGGCCAGAGTCTGGAAA | 1.42 | 2.41 | -0.329 | -0.829 | 2.68 | 3.16 | -0.43 | 4.74 | 0.22 | 4.16 | 3.39 | 6.56 | 5.07 | 1.7 | 4.07 | 2.9 | 0.144 | 0.522
14 | CTACCAAGGTTAACAAGGTCGTTGATTACTATTC | 1.98 | 1.78 | 0.186 | 0.431 | 1.25 | 4.32 | 8.81 | 3.19 | 0.369 | 2.81 | 2.69 | 2.82 | 2.39 | 2.35 | 2.98 | 3.39 | 1.93 | 3.98
15 | ATACCAAGGTGATCGTGAGGTCCTTGATACTAAC | 0.257 | 0.989 | 0.0116 | -0.0653 | -0.043 | 0.241 | 0.00841 | 0.662 | 0.0164 | 0.729 | 0.337 | 0.376 | 0.386 | 0.0286 | 0.487 | 1.94 | 0.903 | 0.291
16 | TCACATAGGTAAAGGTGAAAGTCGAACGATATGA | 2.47 | 2.45 | 0.764 | 0.579 | 1.1 | 1.19 | 0.504 | 1.75 | 1.33 | 2.05 | 1.65 | 1.65 | 1.26 | 1.26 | 2.34 | 1.44 | -0.0581 | -0.223
